Measurements taken from paper PMC5700166.
Residue numbers refer to the chain shown, from its start.

Columns and labels:
Assay in all cases: protein-binding microarray (PBM); PBM: ~300 nM protein, 6 mM HEPES pH 7.8, 80 mM KCl, 0.5 mM EDTA, 0.5 mM EGTA, 6% glycerol, 35 ng/ul poly-dIdC, 1% milk, 1 h, room temperature; Ap Aiptasia and Nv Nematostella (sea anemones) / Co Capsaspora / Aq Amphimedon (sponge) / Dm Drosophila / Hu human; RHD is the Rel homology domain; high values mean tight binding
Conditions in all cases: dsDNA, one strand shown
GST-Ap-NF-kB RHD = target: T1, GST-Ap-NF-kB RHD (Exaiptasia pallida (Aiptasia), UniProt A0A913YAJ5 2-422)
T1 sequence: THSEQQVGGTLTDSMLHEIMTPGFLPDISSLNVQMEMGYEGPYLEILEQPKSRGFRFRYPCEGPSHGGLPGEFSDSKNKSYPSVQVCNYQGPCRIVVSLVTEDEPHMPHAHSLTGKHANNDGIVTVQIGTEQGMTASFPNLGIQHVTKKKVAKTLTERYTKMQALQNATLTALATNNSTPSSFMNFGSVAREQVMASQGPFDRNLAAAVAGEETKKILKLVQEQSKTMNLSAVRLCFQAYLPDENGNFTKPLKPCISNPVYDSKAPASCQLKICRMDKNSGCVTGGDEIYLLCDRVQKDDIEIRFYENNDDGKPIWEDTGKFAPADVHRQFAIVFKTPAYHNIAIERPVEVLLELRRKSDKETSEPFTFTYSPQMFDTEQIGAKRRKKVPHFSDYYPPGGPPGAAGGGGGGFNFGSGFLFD

[1] = target: T2, GST-Nv-NF-kB (Cys allele) (Nematostella vectensis, UniProt E5G601 2-411)
T2 sequence: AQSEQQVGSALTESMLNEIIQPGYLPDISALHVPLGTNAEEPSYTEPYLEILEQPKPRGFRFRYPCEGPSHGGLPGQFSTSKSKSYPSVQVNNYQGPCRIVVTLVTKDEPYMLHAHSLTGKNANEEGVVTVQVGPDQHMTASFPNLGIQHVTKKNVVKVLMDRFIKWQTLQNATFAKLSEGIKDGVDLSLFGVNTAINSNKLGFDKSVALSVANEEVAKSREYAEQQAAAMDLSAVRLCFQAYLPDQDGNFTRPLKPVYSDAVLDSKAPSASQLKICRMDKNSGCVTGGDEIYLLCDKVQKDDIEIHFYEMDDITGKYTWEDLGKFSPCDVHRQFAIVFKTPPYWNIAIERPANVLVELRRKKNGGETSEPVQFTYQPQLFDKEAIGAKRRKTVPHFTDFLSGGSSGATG

[2] = target: T3, GST-Nv-NF-kB (Ser allele) (Nematostella vectensis, UniProt A7UNT2 2-411)
T3 sequence: T2 sequence with Q21R, C66S, S207N, E215Q, V217A, E225K, A268E, D399E

GST-Co-NF-kB = target: T4, GST-Co-NF-kB (Capsaspora owczarzaki, UniProt F1ARL5 200-546)
T4 sequence: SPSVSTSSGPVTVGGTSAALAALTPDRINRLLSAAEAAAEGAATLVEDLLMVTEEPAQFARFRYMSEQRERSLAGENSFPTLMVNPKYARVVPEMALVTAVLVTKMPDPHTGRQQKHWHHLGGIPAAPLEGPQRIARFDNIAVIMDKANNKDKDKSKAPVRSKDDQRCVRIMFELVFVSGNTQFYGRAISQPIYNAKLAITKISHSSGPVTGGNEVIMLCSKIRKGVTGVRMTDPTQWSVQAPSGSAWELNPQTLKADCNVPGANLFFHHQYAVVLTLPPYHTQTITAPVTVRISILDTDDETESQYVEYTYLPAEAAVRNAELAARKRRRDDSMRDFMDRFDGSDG

GST-Dm-Relish = target: T5, GST-Dm-Relish (Drosophila melanogaster, UniProt Q94527 99-473)
T5 sequence: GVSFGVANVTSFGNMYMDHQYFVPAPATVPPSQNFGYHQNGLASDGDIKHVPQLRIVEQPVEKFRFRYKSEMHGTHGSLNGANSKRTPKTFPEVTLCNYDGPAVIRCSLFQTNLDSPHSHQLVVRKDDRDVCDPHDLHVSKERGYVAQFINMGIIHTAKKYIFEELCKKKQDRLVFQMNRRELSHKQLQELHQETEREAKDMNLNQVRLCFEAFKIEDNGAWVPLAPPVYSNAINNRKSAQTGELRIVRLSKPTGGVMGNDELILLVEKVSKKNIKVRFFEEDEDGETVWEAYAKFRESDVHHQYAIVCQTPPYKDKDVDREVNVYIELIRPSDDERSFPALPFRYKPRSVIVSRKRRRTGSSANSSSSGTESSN

GST-Aq-NF-kB = target: T6, GST-Aq-NF-kB (Amphimedon queenslandica, UniProt A9Y5G7 2-389)
T6 sequence: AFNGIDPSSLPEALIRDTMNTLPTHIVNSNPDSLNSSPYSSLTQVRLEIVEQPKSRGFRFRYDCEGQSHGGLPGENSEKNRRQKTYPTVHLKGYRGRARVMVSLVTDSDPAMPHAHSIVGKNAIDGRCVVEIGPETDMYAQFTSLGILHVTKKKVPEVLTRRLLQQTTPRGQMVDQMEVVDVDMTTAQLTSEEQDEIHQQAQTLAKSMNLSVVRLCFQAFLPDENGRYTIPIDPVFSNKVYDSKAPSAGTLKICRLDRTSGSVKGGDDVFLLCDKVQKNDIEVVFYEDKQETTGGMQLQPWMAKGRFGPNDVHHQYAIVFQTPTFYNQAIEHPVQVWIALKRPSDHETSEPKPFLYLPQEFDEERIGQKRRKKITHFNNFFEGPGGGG

GST-Hu-p50 = GST-Hu-p50 (Homo sapiens, UniProt P19838 7-356)
Sequence of GST-Hu-p50 (P19838 7-356): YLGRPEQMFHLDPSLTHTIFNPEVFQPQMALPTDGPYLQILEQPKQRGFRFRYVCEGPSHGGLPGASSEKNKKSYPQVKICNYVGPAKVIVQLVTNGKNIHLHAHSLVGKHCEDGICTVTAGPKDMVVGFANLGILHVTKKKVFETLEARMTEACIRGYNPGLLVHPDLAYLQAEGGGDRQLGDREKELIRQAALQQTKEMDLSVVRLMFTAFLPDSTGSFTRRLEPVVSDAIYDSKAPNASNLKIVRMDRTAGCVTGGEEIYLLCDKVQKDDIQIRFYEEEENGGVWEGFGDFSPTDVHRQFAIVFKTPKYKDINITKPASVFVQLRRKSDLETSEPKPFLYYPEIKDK

Sequence	binding signal (GST-Ap-NF-kB RHD) [z-score]	binding signal [1] [z-score]	binding signal [2] [z-score]	binding signal (GST-Co-NF-kB) [z-score]	binding signal (GST-Dm-Relish) [z-score]	binding signal (GST-Aq-NF-kB) [z-score]	binding signal (GST-Hu-p50) [z-score]
CCGATTAACATCACATGTTTCCCTGATGTTAATCGGGTCTTGATTCGCTTGACGCTGCTG	2.33	3.31	4.21	4.5	1.48	4.01	1.17
CCGATTAACATCAGGACGTCCCCTGATGTTAATCGGGTCTTGATTCGCTTGACGCTGCTG	7.08	6.03	4.26	2.18	5.29	7.4	4.57
CCGATTAACATCAAAGTCCCCCGTGATGTTAATCGGGTCTTGATTCGCTTGACGCTGCTG	6.78	5.8	6.12	6.7	7.35	5.87	5.37
CCGATTAACATCAAGGGGAAGGGTGATGTTAATCGGGTCTTGATTCGCTTGACGCTGCTG	4.52	5.48	5.81	3.95	2	4.16	4.32
CCGATTAACATCACGGGGAATTCTGATGTTAATCGGGTCTTGATTCGCTTGACGCTGCTG	9.62	10.1	10.3	8.83	8.15	7.98	6.54
CCGATTAACATCAAGGGGAAATCTGATGTTAATCGGGTCTTGATTCGCTTGACGCTGCTG	8.38	9.53	12.2	7.59	6.04	6.89	7.08
CCGATTAACATCAGGGGGGGCAATGATGTTAATCGGGTCTTGATTCGCTTGACGCTGCTG	4.42	3.92	3.15	4.99	4.29	3.72	3.8
CCGATTAACATCAGGGGGATGCATGATGTTAATCGGGTCTTGATTCGCTTGACGCTGCTG	4.72	4.49	5.56	4.12	3.39	3.86	4.84
CCGATTAACATCAAAGCATCCCCTGATGTTAATCGGGTCTTGATTCGCTTGACGCTGCTG	4.67	5.06	6.87	3.43	3.26	4.15	4.58
CCGATTAACATCAAGGGGGTATCTGATGTTAATCGGGTCTTGATTCGCTTGACGCTGCTG	6.66	4.44	4.28	3.26	3.38	4.34	4.61
CCGATTAACATCAAGTTTTCCCCTGATGTTAATCGGGTCTTGATTCGCTTGACGCTGCTG	8.03	8.76	11.2	10.3	6.09	6.59	6.59
CCGATTAACATCAGGGGGGTTAATGATGTTAATCGGGTCTTGATTCGCTTGACGCTGCTG	4.64	4.44	4.14	3.92	6.25	4.51	4.97
